Screening data deposited in PubChem BioAssay by Broad Institute.
In the library only some 2.2% were active in any assay of this set; here they are far more common.
PAX8 inh HTS – inhibitors of PAX8-driven TPO luciferase reporter, primary screen, RMG-I cells, single concentration | SteadyGlo, 24 h | inhibition, % at 12.6 µM | actives 1.2% (n = 360,000) | AID 652154, 2013;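 active means mean replicate inhibition at least 60% with every replicate also reaching 60%; inconclusive means only one of the two criteria is met; inactive means mean below 60% and not all replicates reaching 60%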;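 further: luciferase light reporting Pax8 driven TPO promoter activity; plate controls were median of neutral control wells for no effect and mitoxantrone controls for full effect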
TRPM1 prom inh – inhibitors of MITF-dependent TRPM1 promoter reporter, primary screen, cell-based, SK-MEL-5, single point, luciferase; SK-MEL-5 TRPM1 promoter luciferase, 24 h; inhibition, % at 12.5 µM; actives 0.83% (n = 330,000);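 active means mean inhibition across replicates of 60% or more, whatever share of single replicates reaches that level; inconclusive means some that reach 60%, reason not given; inactive means mean inhibition across replicates below 60%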
PGC1a acetyl inh – inhibitors of PGC1a acetylation signal, primary screen, cell-based, U2OS, AlphaScreen, inhibitor mode; actives 0.17% (n = 350,000); AlphaScreen anti-acetyl-lysine; with virally co-expressed GCN5 acetyltransferase; AID 651687, 2012; inhibition, % at 15.6 µM;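 active means every replicate shows inhibition of at least 40%; inconclusive means mean inhibition at least 40% but some replicate below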;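 further: 0% = neutral control wells and 100% = positive control wells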
EWS-Fli block – EWS/Fli-driven NR0B1 reporter inhibitors, primary screen, A673 cells, NR0B1 luciferase, luminescence, MLPCN library; actives 0.67% (n = 350,000); viability-normalised; inhibition, % at 12.6 µM;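 active means mean inhibition of at least 50% after viability correction, with every replicate also passing that limit; inconclusive means mean reaches 50% but only one of two replicates passes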;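 further: firefly luciferase signal divided by Alamar Blue viability fluorescence both relative to DMSO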
LGR2 inh – inhibitors of bursicon-induced LGR2 CRE-luciferase signal, primary screen, cell-based, HEK293, CRE-luciferase reporter, bursicon stimulation; Drosophila bursicon receptor LGR2 (rickets); bursicon-stimulated, 4 h; inhibition, % at 9.99 µM; actives 0.35% (n = 380,000);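 active means drop in luminescence signal, shown as inhibition above about 50% in the replicate tests, limit read from the data, passing the limit was not always enough; inconclusive means probably only some replicates passing the limit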;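 further: agonist challenge used bursicon conditioned medium at about half maximal strength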
LMP1 NFkB inh – EBV LMP1-driven NF-kappaB luciferase reporter inhibitors, primary screen, cell-based, luminescence, single point | actives 0.69% (n = 350,000) | LMP1-induced NF-kappaB luciferase reporter cells | inhibition, % at 12.5 µM | AID 504558, 2011; in the data active means inhibition above about 41%; inconclusive means no clear call, values can overlap the other calls;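 further: 0% = neutral control wells and 100% = reference inhibitor control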
Active calls of the source: *; u = inconclusive; x = no result given.

SMILES	PAX8 inh HTS	TRPM1 prom inh	PGC1a acetyl inh	EWS-Fli block	LGR2 inh	LMP1 NFkB inh
CC(C)NC(=O)N(C)C[C@@H]1OCCCC[C@H](C)Oc2ccc(NC(=O)Nc3ccc(C(F)(F)F)cc3)cc2C(=O)N([C@@H](C)CO)C[C@H]1C	63*	x	-14	5	20	x
C#CCOCCOCCOCCNc1nc(N2CCN(C(=O)CCCCCCCCCCNC(=O)[C@H]([C@@H](C)CC)n3cc(CCCCCN)nn3)CC2)nc(N2CCN(C(=O)CCCCCCCCCCNC(=O)[C@@H]([C@H](C)O)n3cc(C)nn3)CC2)n1	x	99*	25	x	x	-8
CC1=C(C(=O)OCc2ccc3c(c2)OCO3)C(c2ccc(F)cc2)NC(=O)N1 (configuration not stated)	x	46	36	x	28	79*
CCCNC(=O)N1[C@@H]2c3cccc(=O)n3C[C@H]1[C@H](CO)[C@H]2C(=O)N1CCC(Cc2ccccc2)CC1	2	x	x	5	0	x
CC1(C)CC[C@]2(C(=O)O)CC[C@]3(C)C(=CC[C@@H]4[C@@]5(C)CC[C@H](O[C@@H]6O[C@H](C(=O)O)[C@@H](O)[C@H](O[C@@H]7OC[C@H](O)[C@H](O)[C@H]7O)[C@H]6O)C(C)(C)[C@@H]5CC[C@]43C)[C@@H]2C1	101*	6	25	u	u	-8
Cc1ccc2c(c1)[C@H]1[C@H](CO2)[C@H](c2ccccc2)[C@]2(C)C(=O)Nc3cc(F)ccc3C(=O)N12	11	23	x	61*	2	17
COc1ccc(/C=C/C(=O)c2cc(F)ccc2OC(=O)c2ccccc2C)cc1OC	91*	49	-30	u	32	-12
COc1ccccc1-c1ccc2c(c1)[C@H]1[C@H](CCN1C(=O)C1CCCCC1)[C@@H](CO)N2	90*	x	-2	9	-6	x
NC1=NC[C@@H](CC2CCCCC2)N1CCc1cc(C(F)(F)F)cc(C(F)(F)F)c1	x	99*	-27	x	x	6
O=[N+]([O-])c1cnc(Sc2ccncn2)s1	120*	83*	21	u	5	38
C[C@@H]1CCCCO[C@H](CN(C)Cc2ccncc2)[C@@H](C)CN([C@@H](C)CO)C(=O)c2cc(NS(C)(=O)=O)ccc2O1	33	x	-2	-2	-5	x
O=C(CSCC(=O)Nc1nc(-c2ccc3c(c2)OCO3)cs1)Nc1nccs1	-168	-11	-1	-56	-7	85*
COc1cccc(S(=O)(=O)N(C)C[C@@H]2OCc3ccccc3-c3c(n(C)c4ccccc34)C(=O)N([C@H](C)CO)C[C@@H]2C)c1	75*	x	-2	8	6	x
CO[C@H]1CN(C)C(=O)c2ccc(NC(=O)C3CC3)cc2OC[C@H](C)N(C)C[C@@H]1C	-70	x	7	4	-7	x
C=CCc1cc(Cl)ccc1OCCOCCNC(C)CC (configuration not stated)	-1	-28	-11	-2	3	0
CN1CCN(c2nc(-c3cccs3)nc3ccccc23)CC1	-11	12	x	-7	-9	2
CN(C)C1(CNC(=O)Nc2ccccc2)CCCCC1	-9	-7	-5	-6	-8	42*
Cc1noc(C)c1NC(=O)Nc1cccc2c1O[C@H](CN(C)Cc1ccc(-c3ccccc3)cc1)[C@@H](C)CN([C@H](C)CO)C2=O	62*	x	-9	6	-7	x
CC(C)(C)CC(=O)Nc1nnc(C(F)(F)F)s1	-4	3	3	x	x	-14
CS(=O)(=O)N1CC(=O)N2[C@H](CO)[C@H](c3ccc(C#CCC4CCCC4)cc3)[C@H]2C1	76*	x	-19	-8	-19	x
COc1cc(O)c2c(c1)oc(=O)c1c3cc(O)c(O)cc3oc21	20	x	6	56*	x	x
C[C@@H]1CN([C@H](C)CO)C(=O)c2cc(NC(=O)c3ccccc3)ccc2O[C@@H](C)CCCCO[C@@H]1CN(C)Cc1ccc(Cl)c(Cl)c1	51	x	2	2	15	x
Cc1ccc(C(=O)c2cccc(N)c2)cc1C	1	66*	-3	u	-24	28
CN(C)c1ccc2nc3ccc(=[N+](C)C)cc-3sc2c1	-71	73*	x	-114	x	25
O=C(Nc1ccc([N+](=O)[O-])cc1)Nc1nc(-c2ccc(Cl)s2)cs1	106*	72*	x	41	49	55*
Cc1cc(/C=N/Nc2ncnc(N)c2[N+](=O)[O-])c(C)n1-c1ccccc1	62*	81*	-1	83*	79*	78*
